According to PubChem BioAssay (NCATS):
Results filed as inconclusive are left out. A call without a number means that no potency is given here. Calls of active or inactive are those of the source. Unless noted, calls come from the whole dose curve; as a rule, active = well fitted curve in the direction sought with a large enough effect; inconclusive = small, poorly fitted or top-dose-only effect, or another doubt; inactive = no such curve, though single readings can be large; an effect the other way counts as inactive or inconclusive.

Tests used:
[1] = molecular target: Peptidyl-prolyl cis-trans isomerase NIMA-interacting 1 (Homo sapiens) (UniProt Q13526); assay: qHTS Validation Assay to Find Inhibitors of Pin1 (AID 504536; active = well fitted inhibition curve with a large enough effect in the polarisation, with a control signal flat, not every such curve was filed as active; the % refers to the polarisation; note: potency is the fitted concentration of half-maximal effect)
Chain of Peptidyl-prolyl cis-trans isomerase NIMA-interacting 1 (Homo sapiens) (Q13526 whole entry, looked up): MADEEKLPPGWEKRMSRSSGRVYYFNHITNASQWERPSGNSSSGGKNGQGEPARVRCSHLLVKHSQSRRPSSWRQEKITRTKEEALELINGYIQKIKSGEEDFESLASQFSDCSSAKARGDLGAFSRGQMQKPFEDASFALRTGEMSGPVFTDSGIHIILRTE
In short: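 Fluorescence polarization competition: compounds (titration) displace HiFluor-488-labeled Pin1-1b peptide from Pin1 (0.3 uM final) in pH 7.5 HEPES buffer with DTT, 10 min at room temperature; %Activity normalized to no-enzyme wells, curves fitted.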

[2] = molecular target: Phosphoglycerate kinase, glycosomal (Trypanosoma brucei brucei) (UniProt P07378); assay: qHTS Validation Assay to Find Inhibitors of Phosphoglycerate Kinase (AID 504547); note: potency is the fitted concentration of half-maximal effect
Chain of Phosphoglycerate kinase, glycosomal (Trypanosoma brucei brucei) (P07378 whole entry, looked up): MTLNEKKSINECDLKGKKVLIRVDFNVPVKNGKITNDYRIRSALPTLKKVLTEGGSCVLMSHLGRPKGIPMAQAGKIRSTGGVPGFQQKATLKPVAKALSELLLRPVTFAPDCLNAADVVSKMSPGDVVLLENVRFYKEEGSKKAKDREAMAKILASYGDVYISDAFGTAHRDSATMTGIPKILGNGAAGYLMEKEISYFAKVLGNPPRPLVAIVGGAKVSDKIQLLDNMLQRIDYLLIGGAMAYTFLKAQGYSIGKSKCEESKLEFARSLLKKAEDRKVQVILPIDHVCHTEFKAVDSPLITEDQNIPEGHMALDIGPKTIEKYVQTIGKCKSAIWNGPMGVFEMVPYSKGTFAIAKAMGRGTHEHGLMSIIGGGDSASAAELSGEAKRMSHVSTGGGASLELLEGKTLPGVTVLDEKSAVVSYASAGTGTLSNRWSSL
In short: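 Compounds are pinned into the substrate/PGK mixture, and GAPDH (100nM final) is added to start the reaction by producing 1,3-BPG. After 60 minutes at room temperature, Kinase-Glo Plus is added and luminescence is measured 10 minutes later.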

[3] = molecular target: phosphoglycerate mutase (Leishmania major) (UniProt Q4Q090); assay: qHTS Validation Assay to Find Inhibitors of Phosphoglycerate Mutase (AID 504548); conditions: Potency: inhibition qHTS;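 note: end-point luminescence from Kinase-GloPlus after the PGAM reaction; series mostly up to about 58 µM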
Chain of phosphoglycerate mutase (Leishmania major) (Q4Q090 1-553): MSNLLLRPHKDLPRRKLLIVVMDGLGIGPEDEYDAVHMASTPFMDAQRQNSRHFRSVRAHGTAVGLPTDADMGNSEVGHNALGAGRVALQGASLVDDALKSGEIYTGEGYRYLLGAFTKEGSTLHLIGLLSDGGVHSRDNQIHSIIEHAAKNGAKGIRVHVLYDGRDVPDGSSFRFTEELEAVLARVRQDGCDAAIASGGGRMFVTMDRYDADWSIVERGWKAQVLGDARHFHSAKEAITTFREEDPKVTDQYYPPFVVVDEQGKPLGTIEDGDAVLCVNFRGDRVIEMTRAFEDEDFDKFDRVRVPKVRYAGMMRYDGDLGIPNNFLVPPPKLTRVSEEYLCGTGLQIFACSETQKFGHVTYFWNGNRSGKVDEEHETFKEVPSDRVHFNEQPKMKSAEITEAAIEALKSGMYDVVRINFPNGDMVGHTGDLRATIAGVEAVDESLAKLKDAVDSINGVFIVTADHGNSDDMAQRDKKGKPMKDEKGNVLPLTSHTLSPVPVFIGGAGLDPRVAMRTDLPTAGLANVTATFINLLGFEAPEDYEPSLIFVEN
In short: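 L. major PGAM (1.25nM final) was added to substrate buffer and pinned compound, incubated 45 minutes at room temperature, then Kinase-GloPlus added; luminescence read after 10 minutes. Buffer: 100 mM TEA pH 7.6, 5 mM MgCl2, 0.01% Tween-20.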

[4] = Inducers of the Endoplasmic Reticulum Stress Response (ERSR) in human glioma: Validation (AID 504836)
In short: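 Stably transfected U87-MG glioma cells carrying a GRP78-based luciferase sensor; 16 h compound incubation. Luminescence end-point read 10 min after Bright-Glo addition at room temperature.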

[5] = molecular target: Ubiquitin carboxyl-terminal hydrolase 1 (Homo sapiens) (UniProt O94782); assay: Inhibitors of USP1/UAF1: Pilot qHTS (AID 504865); note: nearly all actives have a fitted effect of over 35% in size; note: potency is the fitted concentration of half-maximal effect
Chain of Ubiquitin carboxyl-terminal hydrolase 1 (Homo sapiens) (O94782 whole entry, looked up): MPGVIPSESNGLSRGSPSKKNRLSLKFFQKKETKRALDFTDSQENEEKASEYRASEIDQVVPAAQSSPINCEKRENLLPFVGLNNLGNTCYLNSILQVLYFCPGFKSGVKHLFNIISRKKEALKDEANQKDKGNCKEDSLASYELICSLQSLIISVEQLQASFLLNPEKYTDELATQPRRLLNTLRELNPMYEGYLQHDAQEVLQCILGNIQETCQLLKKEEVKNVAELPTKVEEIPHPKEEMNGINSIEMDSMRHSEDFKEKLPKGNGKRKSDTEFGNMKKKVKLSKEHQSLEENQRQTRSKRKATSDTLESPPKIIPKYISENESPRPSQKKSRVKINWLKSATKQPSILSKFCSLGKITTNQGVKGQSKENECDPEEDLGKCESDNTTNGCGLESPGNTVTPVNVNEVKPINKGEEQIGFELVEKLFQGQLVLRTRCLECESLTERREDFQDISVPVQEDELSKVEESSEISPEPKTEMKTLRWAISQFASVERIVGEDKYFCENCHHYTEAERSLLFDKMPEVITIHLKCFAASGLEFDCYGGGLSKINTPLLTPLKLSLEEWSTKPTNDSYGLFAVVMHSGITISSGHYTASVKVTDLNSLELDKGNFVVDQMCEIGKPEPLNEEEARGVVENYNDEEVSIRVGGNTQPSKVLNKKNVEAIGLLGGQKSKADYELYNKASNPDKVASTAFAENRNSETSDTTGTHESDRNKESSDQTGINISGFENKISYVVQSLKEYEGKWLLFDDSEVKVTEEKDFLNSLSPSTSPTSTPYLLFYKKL
In short: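 USP1/UAF1 complex (1nM) preincubated with compound 15 min at room temperature, then Ub-Rho substrate (150nM final) added. Fluorescence read kinetically at 480/540 nm, 6 reads every 60 seconds. Buffer: 50mM HEPES pH 7.8, 0.5mM EDTA, 0.1 mg/ml BSA, 1mM TCEP, 0.01% Tween-20.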

[6] = qHTS for Inhibitors of ATXN expression: Validation of Cytotoxic Assay (AID 588349); note: potency is the fitted concentration of half-maximal effect
In short: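 Cytotoxicity counter-screen: HEK293 cells exposed to compound titrations, 72 hr, 37 degrees C. Read-out is intracellular ATP (CellTiter Glo luminescence) as a viability measure.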

[7] = qHTS for Inhibitors of ATXN expression: Validation (AID 588378); note: nearly all actives have a fitted effect of over 75% in size; note: potency is the fitted concentration of half-maximal effect
In short: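 Luminescence from an ATXN2-FFLuc reporter in HEK293 cells served as read-out after 24 h compound treatment at 37 degrees C; CellTiter-Fluor fluorescence was recorded first to assess viability.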

[8] = molecular target: DNA dC->dU-editing enzyme APOBEC-3G (Homo sapiens) (UniProt Q9HC16); assay: qHTS for inhibitors of Vif-A3G interactions: Validation (AID 588379)
Chain of DNA dC->dU-editing enzyme APOBEC-3G (Homo sapiens) (Q9HC16 whole entry, looked up): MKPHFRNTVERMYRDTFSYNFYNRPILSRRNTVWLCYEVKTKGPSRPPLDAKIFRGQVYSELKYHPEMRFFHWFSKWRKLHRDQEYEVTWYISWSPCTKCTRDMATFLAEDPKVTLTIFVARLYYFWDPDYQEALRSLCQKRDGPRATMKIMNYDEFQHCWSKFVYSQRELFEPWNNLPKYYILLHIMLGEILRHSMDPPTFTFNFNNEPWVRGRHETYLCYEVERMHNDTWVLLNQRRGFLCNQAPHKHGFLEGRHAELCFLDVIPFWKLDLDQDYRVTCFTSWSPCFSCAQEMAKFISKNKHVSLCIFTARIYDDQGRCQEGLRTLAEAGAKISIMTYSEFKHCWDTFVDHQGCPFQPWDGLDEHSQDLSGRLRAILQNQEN
In short: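 Yellow fluorescence (Ex 488, Em 500-530) of Vif-coexpressing HeLa A3G-eYFP cells, scanned by Acumen cytometer, reports blocked A3G degradation. Cells plated at 700/well overnight at 37 deg C before compound addition, then a further overnight compound incubation at 37 deg C.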

[9] = molecular target: Estrogen receptor (Homo sapiens) (UniProt P03372); assay: qHTS assay for small molecule agonists of estrogen receptor alpha signaling (AID 588514; calls by dose curve; note: nearly all actives have a fitted effect of over 70% in size)
Chain of Estrogen receptor (Homo sapiens) (P03372 whole entry, looked up): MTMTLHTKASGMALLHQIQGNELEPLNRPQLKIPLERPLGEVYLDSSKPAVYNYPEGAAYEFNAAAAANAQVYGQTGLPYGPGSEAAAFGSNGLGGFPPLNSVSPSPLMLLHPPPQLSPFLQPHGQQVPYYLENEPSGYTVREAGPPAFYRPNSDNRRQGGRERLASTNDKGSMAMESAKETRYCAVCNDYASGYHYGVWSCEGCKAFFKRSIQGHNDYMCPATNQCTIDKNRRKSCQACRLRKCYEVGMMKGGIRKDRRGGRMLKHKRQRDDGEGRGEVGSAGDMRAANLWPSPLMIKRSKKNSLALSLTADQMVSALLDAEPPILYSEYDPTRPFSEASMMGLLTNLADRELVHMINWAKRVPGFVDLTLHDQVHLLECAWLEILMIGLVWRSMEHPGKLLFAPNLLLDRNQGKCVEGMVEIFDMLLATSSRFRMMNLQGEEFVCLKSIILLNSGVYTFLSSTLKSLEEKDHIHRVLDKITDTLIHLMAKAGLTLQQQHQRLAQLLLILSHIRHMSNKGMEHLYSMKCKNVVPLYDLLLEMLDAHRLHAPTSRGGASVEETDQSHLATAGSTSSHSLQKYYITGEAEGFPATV
In short: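 Read-out: CCF4 fluorescence from a beta-lactamase reporter in ER-alpha-UAS-bla HEK 293 cells after 18 hrs of compound exposure at 37 C. Normalized to 20 nM 17-beta-estradiol (100%) and DMSO (0%).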

SMILES	Potency [1]	Potency [2]	Potency [3]	outcome [4]	Potency [5]	Potency [6]	Potency [7]	outcome [8]	Potency [9]
N#CCCN	inactive	inactive	inactive	inactive	inactive	inactive	inactive	–	–
Cc1[nH]c2ccc(O)cc2c1CCN	inactive	inactive	inactive	inactive	inactive	inactive	–	inactive	–
C[C@@H]1O[C@H](C[N+](C)(C)C)CS1	inactive	inactive	inactive	inactive	inactive	inactive	inactive	–	–
NC(N)=NOCC[C@H](N)C(=O)O	inactive	inactive	inactive	inactive	inactive	–	inactive	inactive	–
CCCC[N+]1(C)C2CC(OC(=O)[C@H](CO)c3ccccc3)CC1C1OC12 (some centres undefined)	inactive	inactive	inactive	inactive	inactive	inactive	inactive	–	–
COc1ccc(OC)c(C(O)C(C)N)c1 (centres undefined)	inactive	inactive	inactive	inactive	inactive	inactive	inactive	–	–
C[N+]1(C)CCOC(O)(c2ccc(-c3ccc(C4(O)C[N+](C)(C)CCO4)cc3)cc2)C1 (centres undefined)	inactive	inactive	inactive	inactive	inactive	inactive	inactive	–	–
CCCN(CCC)[C@@H]1CCc2cccc(O)c2C1	inactive	inactive	inactive	inactive	inactive	inactive	inactive	inactive	–
CC(=O)OCC1=C(C(=O)O)N2C(=O)[C@@H](NC(=O)CCC[C@@H](N)C(=O)O)[C@H]2SC1	inactive	inactive	inactive	inactive	inactive	inactive	inactive	–	–
NCCc1c[nH]c2ccc(C(N)=O)cc12	inactive	inactive	inactive	inactive	inactive	inactive	inactive	inactive	–
NC(Cc1cc(O)c(O)cc1O)C(=O)O (centres undefined)	1.69 µM (active)	0.338 µM (active)	inactive	inactive	14.1 µM (active)	–	inactive	–	–
C[N+](C)(C)CC#CCN1CCCC1=O	inactive	inactive	inactive	inactive	inactive	inactive	–	inactive	–
CC(=O)NBr	inactive	inactive	inactive	inactive	inactive	inactive	inactive	–	–
CN(N=O)c1ccc(O)c(O)c1	4.78 µM (active)	6.01 µM (active)	inactive	inactive	22.4 µM (active)	inactive	inactive	–	–
CN1CC[C@@]2(C)c3cc(OC(=O)Nc4ccccc4)ccc3N(C)[C@@H]12	inactive	–	inactive	inactive	–	–	–	–	–
C=CCN1CCc2cccc3c2[C@H]1Cc1ccc(O)c(O)c1-3	inactive	inactive	–	inactive	inactive	–	–	–	–
O=[N+]([O-])/C=C/c1ccc2c(c1)OCO2	inactive	–	inactive	inactive	inactive	–	–	–	–
NC(=O)c1ccc(OCC(O)CN2CC=C(c3ccc(F)cc3)CC2)cc1 (centres undefined)	inactive	–	inactive	inactive	inactive	inactive	inactive	–	–
COc1ccc2c(c1)/C(=C/c1cnc[nH]1)C(=O)N2	inactive	inactive	–	inactive	inactive	–	–	–	–

SMILES	Potency [1]	Potency [2]	Potency [3]	outcome [4]	Potency [5]	Potency [6]	Potency [7]	outcome [8]	Potency [9]
CCCCCCCCCCCCCC(=O)O[C@@H]1[C@@H](C)[C@@]2(O)[C@@H](C=C(CO)C[C@@]3(O)C(=O)C(C)=C[C@@H]23)C2C(C)(C)[C@@]21OC(C)=O (some centres undefined)	inactive	–	inactive	inactive	–	inactive	–	–	–
NNC(=O)c1ccc(O)cc1	inactive	–	inactive	inactive	inactive	inactive	–	–	–
CNc1ccc2oc(C[C@H]3O[C@@]4(CC[C@H]3C)O[C@H]([C@H](C)C(=O)c3ccc[nH]3)[C@H](C)C[C@H]4C)nc2c1C(=O)O	inactive	inactive	inactive	–	inactive	–	3.16 µM (active)	–	–
NC(C(=O)O)c1cc(=O)[nH]o1 (centres undefined)	inactive	–	inactive	inactive	inactive	inactive	–	–	–
COc1ccc2c(c1O)-c1cccc3c1[C@@H](C2)N(C)CC3	inactive	–	inactive	inactive	inactive	–	inactive	–	–
CC(C)NP(=O)(NC(C)C)OP(=O)(NC(C)C)NC(C)C	inactive	–	inactive	inactive	inactive	inactive	inactive	–	–
Ic1ccccc1CNC1C2CCN(CC2)C1C(c1ccccc1)c1ccccc1 (centres undefined)	inactive	–	inactive	inactive	inactive	25.1 µM (active)	–	–	–
C[C@]12Cc3cn4c(nc3C=C1CCC1C2CC[C@@]2(C)[C@H]1CC[C@@]2(O)C#N)nc1ccccc14 (some centres undefined)	inactive	inactive	inactive	–	inactive	inactive	inactive	–	–
c1ccc2cc(CC3=NCCN3)ccc2c1	inactive	–	inactive	inactive	inactive	inactive	inactive	–	–
O=C(O)c1cc[c]([Hg][Cl])cc1	inactive	inactive	–	inactive	–	–	–	–	inactive
C[C@H](Cc1ccc2c(c1)OC(C(=O)O)(C(=O)O)O2)NC[C@H](O)c1cccc(Cl)c1	inactive	–	inactive	inactive	inactive	inactive	–	–	–
N=C(N)c1ccc(CS(=O)(=O)F)cc1	inactive	–	inactive	inactive	inactive	inactive	–	–	–
NCCc1ccc(S(=O)(=O)F)cc1	inactive	–	inactive	inactive	inactive	inactive	–	–	–
CC(N)Cc1c[nH]c2ccc(O)cc12 (centres undefined)	inactive	–	inactive	inactive	inactive	inactive	–	–	–
C[N+]1(C)CCc2cc3c(cc2[C@H]1[C@@H]1OC(=O)c2c1ccc1c2OCO1)OCO3	inactive	–	inactive	inactive	inactive	inactive	–	–	–
Clc1ccc(N2CC3CCC(C2)N3)nn1	inactive	–	inactive	inactive	inactive	inactive	–	–	–
CC12NC(Cc3ccccc31)c1ccccc12 (centres undefined)	inactive	–	inactive	inactive	inactive	inactive	–	–	–
COc1ccc(CNC(=O)/C=C/c2ccc3[nH]cc(CCN(C)C)c3c2)cc1	inactive	–	inactive	inactive	inactive	inactive	–	–	–
C[N+]1(C)C2CCC1CC(OC(=O)c1c[nH]c3ccccc13)C2 (centres undefined)	inactive	–	inactive	inactive	inactive	inactive	–	–	–

SMILES	Potency [1]	Potency [2]	Potency [3]	outcome [4]	Potency [5]	Potency [6]	Potency [7]	outcome [8]	Potency [9]
CCCn1c(=O)c2[nH]c(C3CCCC3)nc2n(CCCOC(=O)c2ccc(S(=O)(=O)F)cc2)c1=O	inactive	–	inactive	inactive	inactive	inactive	inactive	–	–
CCN1C[C@@]2(COC)C3[C@@H](OC)C4[C@@H]1C3([C@@H]1C[C@]3(O)[C@H](OC(=O)c5ccccc5)[C@@H]1[C@]4(OC(C)=O)[C@@H](O)[C@@H]3OC)[C@H](OC)C[C@H]2O	inactive	–	inactive	inactive	inactive	inactive	–	–	–
CC(N)[C@H](O)c1ccc(O)c(O)c1 (some centres undefined)	13.5 µM (active)	–	inactive	inactive	inactive	inactive	–	–	–
CCCN1CCC[C@@H](c2cccc(O)c2)C1	inactive	–	inactive	inactive	inactive	inactive	inactive	–	–
N#C/C(=C/c1ccc(O)c(O)c1)C(N)=S	inactive	–	inactive	inactive	inactive	–	inactive	–	–
C=CCN1CC[C@]23c4c5ccc(O)c4O[C@H]2/C(=N/NC(=O)c2ccccc2)CC[C@@]3(O)[C@H]1C5	inactive	–	inactive	inactive	inactive	inactive	–	–	–
CN(N=O)c1cc(O)ccc1O	inactive	–	inactive	inactive	inactive	–	28.2 µM (active)	–	–
CN1C2CCC1CC(OC(c1ccccc1)c1ccccc1N)C2 (centres undefined)	inactive	–	inactive	inactive	inactive	–	–	–	–
Cc1sc2ccccc2c1CC1=NCCN1	inactive	inactive	–	inactive	inactive	inactive	–	–	–
OC1CCCCC1N1CCC(c2ccccc2)CC1 (centres undefined)	inactive	–	inactive	inactive	inactive	inactive	inactive	–	–
Cc1cc([C@@H]2CCCN2C)on1	inactive	–	inactive	inactive	inactive	inactive	inactive	–	–
CCCN1CCc2cccc3c2[C@H]1Cc1ccc(O)c(O)c1-3	inactive	–	inactive	inactive	inactive	35.5 µM (active)	–	–	–
COc1ccc2c(c1)c(CCN1CCOCC1)c(C)n2C(=O)c1cccc(Cl)c1Cl	inactive	–	inactive	inactive	–	–	–	–	–
NCC(CP(=O)(O)O)c1ccc(Cl)cc1 (centres undefined)	inactive	–	inactive	inactive	inactive	inactive	inactive	–	–
NC(Cc1ccc(N(CCCl)CCCl)cc1)C(=O)O (centres undefined)	inactive	–	inactive	inactive	inactive	inactive	–	–	–
CC(N)Cc1c[nH]c2ccc(OCc3cccs3)cc12 (centres undefined)	–	–	inactive	inactive	inactive	–	28.2 µM (active)	–	–
CCN(CC)c1ncnc2c1ncn2[C@@H]1O[C@H](COP(=O)(O)OP(=O)(O)C(Br)(Br)P(=O)(O)O)[C@@H](O)[C@H]1O	–	–	–	inactive	–	–	–	–	–
Oc1cccc[c]1[Hg][Cl]	–	–	–	–	44.7 µM (active)	–	–	–	–
